From PubChem BioAssay (NCATS) come the findings set out here.

Records with an inconclusive call do not appear. Activity calls are given as the source filed them. Unless noted, the rule behind the calls is not given here.

Assay [1] is described as follows: qHTS profiling for inhibitors of Plasmodium falciparum (3D7) proliferation (AID 743322).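 Note: infected erythrocytes exposed to compound for 72 h before lysis; 100% = DMSO vehicle wells and 0% = 0.29 µM artemisinin.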 Conditions: P. falciparum 3D7 proliferation; at 28.7 µM (top of the series) unless noted. The gist of the method:
(§1)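 Parasite DNA was quantified by SYBR Green I fluorescence (ex 485, em 535 nm) after overnight lysis in saponin/Triton buffer at room temperature. Cultures at 0.3% parasitemia and 2.5% hematocrit were first exposed to compound for 72 h at 37 C; signals were normalised to artemisinin (0.29 uM) and vehicle wells.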

The nature of assay [2]: qHTS profiling for inhibitors of Plasmodium falciparum (DD2) proliferation (AID 743323). The note with it: lower = more inhibition; at 28.7 µM (top of the series) unless noted. The method, boiled down:
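Parasite DNA quantified by SYBR Green fluorescence (ex 485, em 535 nm) after saponin/Triton lysis and overnight dark incubation. Cultures: 0.3% parasitemia, 2.5% hematocrit, 72 h, 37 C; data scaled between DMSO and 0.29 uM artemisinin.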

Assay [3] is described as follows: qHTS profiling for inhibitors of Plasmodium falciparum (HB3) proliferation (AID 743324; active = well fitted curve in the direction sought with a large enough effect; an effect the other way counts as inactive or inconclusive;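 note: 100% = DMSO vehicle wells and 0% = artemisinin-treated control wells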). Conditions: Plasmodium falciparum HB3 blood-stage proliferation; at 28.7 µM (top of the series) unless noted. The gist of the method: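 SYBR Green fluorescence (485 ex/535 em) of lysed cultures, incubated overnight at room temperature in the dark, quantifies parasite DNA. Infected erythrocytes at 0.3% parasitemia and 2.5% hematocrit were exposed 72 h; values normalized to DMSO and 0.29 uM artemisinin controls.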

Assay [4] in a line: qHTS for Activators of Parkin Expression: LOPAC Validation Assay (FLuc Reporter) (AID 720573; active = well fitted curve in the direction sought with a large enough effect; an effect the other way counts as inactive or inconclusive;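 note: 0% = DMSO and 100% = positive control compounds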). Conditions: Cell line, PRKN promoter firefly luciferase reporter; series mostly up to 46.1 µM. The gist of the method: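 FLuc luminescence read-out from a neuronal line expressing a Parkin-promoter-driven coincidence reporter. Cells treated 24 h at 37 C, 5% CO2 with compounds at 7 concentrations; signal increase normalized to DMSO and positive control.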
For orientation: qHTS replaces the single test concentration by a dilution series.

The target of assay [5] is Hexokinase-4 (Homo sapiens) + Glucokinase regulatory protein (Homo sapiens) (UniProt P35557+Q14397). The assay is described as follows: qHTS assay for inhibitors of recombinant human GCK-GKRP interaction: Diaphorase-coupled assay (AID 743205; active = well fitted curve in the direction sought with a large enough effect; an effect the other way counts as inactive or inconclusive). The note with it: G6PDH/diaphorase resorufin fluorescence; series mostly up to 57.5 µM. The method, boiled down:
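Resorufin fluorescence (525/590 nm), read each minute over 30 min, reports GCK activity coupled via G6PDH and diaphorase. Reaction: 10 nM GST-GCK, 10 nM FLAG-GKRP, 5 mM glucose, 0.4 mM ATP, 0.15 mM NADP+, 0.1 mM resazurin.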

Assay [6] in a line: qHTS profiling of the MIPE4 collection as inhibitors of Plasmodium falciparum (3D7) proliferation (AID 743344).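 Note: scaled between DMSO vehicle wells and 0.29 µM artemisinin as full inhibition.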 Conditions: P. falciparum 3D7 in erythrocytes, SYBR Green DNA fluorescence, 72 h; at 28.5 µM (top of the series). The method, boiled down: as §1
A short description of assay [7]: qHTS profiling of the MIPE4 collection as inhibitors of Plasmodium falciparum (DD2) proliferation (AID 743345). The note with it: P. falciparum Dd2 in erythrocytes, SYBR Green DNA, 72 h; at 28.5 µM (top of the series). The gist of the method:
as §1

Assay [8] in a line: qHTS profiling of the MIPE4 collection as inhibitors of Plasmodium falciparum (DD2) proliferation (Rep 2) (AID 743346). Conditions: P. falciparum Dd2 in erythrocytes, SYBR Green DNA, 72 h; at 28.5 µM (top of the series). The gist of the method:
as §1

Assay [9] in a line: qHTS profiling of the MIPE4 collection as inhibitors of Plasmodium falciparum (HB3) proliferation (AID 743347).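 Note: plate controls were DMSO vehicle wells for no effect and artemisinin wells for full effect.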 Conditions: P. falciparum HB3 in erythrocytes, SYBR Green DNA, 72 h; at 28.5 µM (top of the series). The gist of the method:
as §1

Hexokinase-4 (Homo sapiens) + Glucokinase regulatory protein (Homo sapiens), sequence (P35557 whole entry, looked up): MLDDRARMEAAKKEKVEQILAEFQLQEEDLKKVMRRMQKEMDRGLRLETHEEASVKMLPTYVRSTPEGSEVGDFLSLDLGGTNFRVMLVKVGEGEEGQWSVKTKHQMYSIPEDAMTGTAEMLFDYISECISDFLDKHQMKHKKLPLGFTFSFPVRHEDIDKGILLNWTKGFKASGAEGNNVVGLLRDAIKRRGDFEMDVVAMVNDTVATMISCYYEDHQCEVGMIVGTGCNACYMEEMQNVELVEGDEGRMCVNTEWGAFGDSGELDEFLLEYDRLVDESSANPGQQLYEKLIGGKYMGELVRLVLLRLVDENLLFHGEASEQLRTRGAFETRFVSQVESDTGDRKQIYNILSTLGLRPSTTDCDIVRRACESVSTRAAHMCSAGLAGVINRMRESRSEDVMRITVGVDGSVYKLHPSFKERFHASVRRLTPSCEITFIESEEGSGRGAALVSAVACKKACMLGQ
Hexokinase-4 (Homo sapiens) + Glucokinase regulatory protein (Homo sapiens), sequence (Q14397 whole entry, looked up): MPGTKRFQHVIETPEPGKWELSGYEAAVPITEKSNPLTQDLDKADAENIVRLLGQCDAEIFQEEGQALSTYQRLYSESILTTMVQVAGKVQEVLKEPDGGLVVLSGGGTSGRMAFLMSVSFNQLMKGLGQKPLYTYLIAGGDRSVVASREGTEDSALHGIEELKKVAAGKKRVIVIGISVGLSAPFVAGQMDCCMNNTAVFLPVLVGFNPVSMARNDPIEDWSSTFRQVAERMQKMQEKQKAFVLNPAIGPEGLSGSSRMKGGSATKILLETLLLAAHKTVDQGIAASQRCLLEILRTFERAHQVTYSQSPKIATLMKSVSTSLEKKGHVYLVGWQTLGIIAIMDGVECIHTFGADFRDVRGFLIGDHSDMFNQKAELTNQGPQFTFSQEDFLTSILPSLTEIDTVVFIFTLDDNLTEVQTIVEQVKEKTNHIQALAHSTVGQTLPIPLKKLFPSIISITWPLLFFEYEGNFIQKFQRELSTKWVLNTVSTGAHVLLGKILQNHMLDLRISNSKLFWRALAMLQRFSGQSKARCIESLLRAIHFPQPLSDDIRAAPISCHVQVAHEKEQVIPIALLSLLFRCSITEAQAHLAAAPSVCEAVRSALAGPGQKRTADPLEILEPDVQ

Regarding `C=C[C@@H]1CN2CC[C@@H]1C[C@H]2[C@H](O)c1ccnc2ccc(OC)cc12`, the remaining parasite growth % (stronger effect = lower value) in [1] was found to be 0.99%. Also, the activity, percent of control in assay [2] is 1.73%. For the same molecule, in assay [3], the remaining proliferation (% of control), lower = more inhibition worked out at 1.02%.

`CC[C@@H](C)[C@H]1O[C@]2(CC[C@H]1C)C[C@@H]1C[C@@H](CC=C(C)[C@@H](O[C@H]3C[C@H](OC)[C@@H](O[C@H]4C[C@H](OC)[C@@H](O)[C@H](C)O4)[C@H](C)O3)[C@@H](C)C=CC=C3CO[C@@H]4[C@H](O)C(C)=C[C@@H](C(=O)O1)[C@]34O)O2`: the remaining parasite growth % (stronger effect = lower value) in assay [1] was -0.904%. Further, in [2], the activity, percent of control is -0.0225%. Further, the remaining proliferation (% of control), lower = more inhibition in assay [3] is -0.425%.

Take `CNC(=O)[C@H]1O[C@@H](n2cnc3c(NCc4cccc(I)c4)ncnc32)[C@H](O)[C@@H]1O`: the Potency result in assay [4] is “inactive”.

In the case of `O=C(O)[C@@H]1C[C@@H](C(=O)O)N1`, in assay [4], the Potency result was “inactive”.

As for `O=C1NC(=O)/C(=C/c2ccc3nccnc3c2)S1`, the result in assay [5] was inactive.

As for `O=C(c1ccc(OCCCc2cnc[nH]2)cc1)C1CC1`, in [5], the result was inactive.

Take `COc1cc(NC(C)CCCN)c2ncccc2c1` (configuration not stated): the remaining parasite growth % (stronger effect = lower value) in assay [1] was found to be 4.3% [at 9.63 µM]. Moreover, the activity, percent of control in assay [2] amounted to 2.77% [at 9.63 µM]. The remaining proliferation (% of control), lower = more inhibition in assay [3] amounted to 6.48% [at 9.63 µM]. This molecule also showed a parasite growth, % of DMSO control in assay [6] of 7.16%. Besides, the parasite growth remaining, % of DMSO control (lower = more inhibition) in assay [7] was 8.84%. In assay [8], this molecule came in with a parasite growth, % of control (lower = inhibition) of 15.5%. In addition, in [9], the growth, % of control is 8.75%.
